Bioassay records from PubChem.
dFosB act-1 – activators of delta FosB homodimer, primary screen, biochemical, fluorescence polarization, TAMRA-CDK5 oligo, single point | AID 493131, 2011 | activation, % at 25 µM | Protein FosB (Mus musculus), P13346 | hit rate 0.99% among 340,000 | purified delta FosB; percent of positive-control signal above neutral wells;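 active = mean activation above about 17%, with every replicate also reaching it, limit read from the data, passing the limit was not always enough; inconclusive = only one of the two conditions met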
Target sequence (P13346 whole entry, looked up): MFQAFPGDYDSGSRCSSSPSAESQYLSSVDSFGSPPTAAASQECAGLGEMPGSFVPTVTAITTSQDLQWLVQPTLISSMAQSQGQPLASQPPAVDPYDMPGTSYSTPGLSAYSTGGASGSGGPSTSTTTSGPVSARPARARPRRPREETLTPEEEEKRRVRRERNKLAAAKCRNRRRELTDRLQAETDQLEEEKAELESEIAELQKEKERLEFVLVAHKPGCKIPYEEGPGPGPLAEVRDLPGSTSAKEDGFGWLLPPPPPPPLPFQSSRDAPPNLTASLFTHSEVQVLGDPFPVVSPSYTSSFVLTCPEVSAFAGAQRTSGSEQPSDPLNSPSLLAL
EBNA-1 inh – EBNA-1 DNA-binding inhibitors, primary screen, biochemical, fluorescence polarization; hit rate 0.34% among 300,000; inhibition, % at 14.8 µM; in the data active = inhibition above about 28%
PolyA inhibitor – polyadenylation inhibitors in yeast reporter cells, primary screen, luminescence, S. cerevisiae | S. cerevisiae SKY197-pL101 polyadenylation reporter, beta-gal luminescence; efflux-impaired pdr1/pdr3 knockout yeast; score 100 = 6 SD above DMSO | activity score, % at 12 µM | hit rate 0.02% among 300,000;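 active = lowest replicate activity score at least 50, where 100 means six control SD above control mean; inconclusive = lowest score under 50 but half or more replicates reach 50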;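 note: yeast exposed to compound for 9 h at 30 °C; higher score means more reporter readthrough which indicates perturbed polyadenylation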
NLRP3 yeast inh – NALP3 inflammasome inhibitors in reconstituted yeast, primary screen, luminescence, uHTS; Yeast reconstituted NLRP3/ASC/caspase-1, beta-gal luminescence, 24 h; inhibition, % at 10 µM; hit rate 0.39% among 330,000; AID 2825, 2010;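 active = inhibition of 50% or more; inactive = inhibition below 50%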;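 note: plate controls were induced DMSO wells for no effect and uninduced yeast grown without galactose for full effect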
NALP1 inh – NALP1 inflammasome inhibitors in reconstituted yeast, colorimetric, S. cerevisiae, triplicate retest | S. cerevisiae NALP1/ASC/caspase-1 growth, X-gal OD620, 72 h | inhibition, % at 10 µM | AID 2071, 2009 | hit rate 0.61% among 280,000; in the data active = inhibition mostly above about 24%, no sharp cut-off; inactive = mostly below about 32%
ZTA DNA inh – ZTA (EBV) inhibition in EBNA-1 counter-screen; P03206; ZTA-DNA binding, fluorescence polarization; inhibition, % at 11 µM; hit rate 0.15% among 320,000; in the data active = inhibition above about 33%
Target sequence (P03206 whole entry, looked up): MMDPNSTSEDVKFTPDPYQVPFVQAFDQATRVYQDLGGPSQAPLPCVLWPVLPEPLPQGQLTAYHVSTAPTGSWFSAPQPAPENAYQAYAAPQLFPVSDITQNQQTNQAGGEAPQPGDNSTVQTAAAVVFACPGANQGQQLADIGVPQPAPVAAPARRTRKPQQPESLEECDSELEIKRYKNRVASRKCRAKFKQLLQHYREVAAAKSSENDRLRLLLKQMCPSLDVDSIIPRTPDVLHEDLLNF
dFosB act-2 – activators of mouse delta FosB DNA binding, confirmation, biochemical, fluorescence polarization, TAMRA-CDK5 oligo, cherry-picked samples. shares compounds with dFosB act-1. purified delta FosB; normalised: neutral wells 0, positive control 100. activation, % at 24.9 µM. 2,400 tested, under 10 active. AID 588690, 2011;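 active = highest replicate activation at or above 34% and every replicate reaching that threshold; inconclusive = meets only one of the two criteria; inactive = meets neither criterion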;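 note: higher polarization means more probe DNA bound by delta FosB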
* hit, by the source's call; ? = inconclusive; . = no result given. This is a sample that favours compounds with a hit; in the whole collection about 2.2% have one here.

SMILES	dFosB act-1	EBNA-1 inh	PolyA inhibitor	NLRP3 yeast inh	NALP1 inh	ZTA DNA inh	dFosB act-2
Cc1cc2c(cc1C)C(c1ccccc1F)CC(=O)N2 (configuration not stated)	4	-17	1	9	13	-26	.
CCOc1ccccc1-c1nc(-c2ccc(NC(=O)Cc3ccc(OC)cc3)cc2)no1	25*	13	4	33	6	23	0
Cc1c(Cl)cccc1NC(=O)CC1Oc2ccccc2NC1=O (configuration not stated)	23*	-1	8	11	7	-7	5
CCOc1cc(CNCCO)cc(Br)c1OCc1ccc(Cl)cc1	?	-11	-7	12	22	-20	.
COC1(OC)N=C(N)C2(C#N)C(c3ccc(F)cc3)C12C#N (configuration not stated)	-9	-1	1	11	.	-8	.
CSCCC(NC(=O)c1ccco1)C(=O)N1CC(C)OC(C)C1 (configuration not stated)	3	.	.	13	.	-2	.
COc1ccc(C(=O)OCC(=O)NC2CCCCCC2)c(OC)c1	-3	.	.	18	.	.	.
COc1cccc(N2CCN(C(=O)CCCCCn3c(=S)[nH]c4cc5c(cc4c3=O)OCO5)CC2)c1	3	9	-5	8	-6	5	.
Cc1ccc2nc3c(c(N)c2c1)CCN3C	18*	-3	-7	15	22	-10	0
O=C(COC(=O)/C=C/c1cccc(C(F)(F)F)c1)NC(c1ccccc1)c1ccccc1	26*	-6	-10	2	20	8	5
Cc1cccc(C2Nc3cccc4cccc(c34)N2)c1	13	-7	3	15	24	-10	.
Clc1ccc2[nH]c3c(NCCCN4CCOCC4)ncnc3c2c1	22*	-10	8	8	-1	1	0
C#CCn1c(=NC(=O)c2ccco2)sc2cccc(Cl)c21	26*	-4	-21	13	20	-4	4
CCC(=O)N1c2ccc(S(=O)(=O)N3CCCC3)cc2CC1C (configuration not stated)	-11	4	-8	12	-1	15	.
COc1ccc(OC)c(NC(=O)C(C)OC(=O)c2cc3ccccc3[nH]2)c1 (configuration not stated)	19*	.	.	.	.	.	3
COc1cc(Br)c(CCNC(=O)Cc2ccccc2)cc1OC	-10	3	8	8	21	-2	.
Cc1ccc(CSCC(=O)N/N=C/c2ccc(OCC(=O)Nc3ccc(C)cc3)cc2)cc1	27*	-1	-7	6	-9	0	9
CCOC(=O)c1cccc(NC(=O)CCS(=O)(=O)c2ccc(Br)s2)c1	111*	7	-9	-2	-13	19	3
CC1(C)CC(=O)C=C(c2cccc(Br)c2)C1	4	.	.	15	.	-4	.
CC1CCCC(C)N1c1ccc(S(=O)(=O)N2CCOCC2)cc1Cl (configuration not stated)	-19	-1	21	23	6	-6	.
COc1ccc(S(=O)(=O)NNC(=O)Nc2ccc(F)cc2)cc1	.	-1	14	-1	.	16	.
O=C(CCCn1c(=O)[nH]c2ccc(Br)cc2c1=O)NCc1ccc(Cl)cc1	100*	12	11	4	-9	-13	0
CCC(=O)c1cn(CC(=O)Nc2cccc(C)c2C)c2ccccc12	25*	12	-18	13	15	-2	7
COc1ccc(Br)cc1/C=C/C(=O)NC(=S)Nc1ccc(CN2CCOCC2)cc1	48*	9	-7	17	3	-2	2
N#C/C(=C\c1c(N2CCN(Cc3ccccc3)CC2)nc2ccccn2c1=O)S(=O)(=O)c1ccccc1	32*	12	-16	14	17	10	3
SMILES	dFosB act-1	EBNA-1 inh	PolyA inhibitor	NLRP3 yeast inh	NALP1 inh	ZTA DNA inh	dFosB act-2
CCOc1ccccc1C1NC(=O)CCC1[N+](=O)[O-] (configuration not stated)	9	9	4	13	-3	-11	.
CCc1ccc(S(=O)(=O)NCc2cn3cccc(C)c3n2)s1	0	7	12	-5	9	-8	.
COc1ccc(S(=O)(=O)N2CCN(C(=O)c3ccco3)CC2)c(C)c1C	-3	1	9	23	.	13	.
O=C(OCC(O)C(O)C(O)C(SCc1ccccc1)SCc1ccccc1)c1ccccc1 (configuration not stated)	23*	.	.	.	.	.	5
COC(=O)c1ccc(/C=C2\Oc3ccccc3NC2=O)cc1	33*	-3	5	20	5	2	-7
COc1ccc(NC(=O)Cn2ncn3nc(-c4ccc(OC)cc4)cc3c2=O)cc1	63*	6	-5	5	-2	-8	-1
CCN1Cc2c(/C=C/c3ccccc3)nc3ccc(OC)cc3c2N(c2cccc(Cl)c2)C1	21*	-2	-16	9	11	1	4
CCOc1ccc(S(=O)(=O)N(C)c2ccc(OCC(=O)N3c4ccc(C)cc4C4CN(C)CCC43)cc2)cc1 (configuration not stated)	34*	-3	?	0	8	2	3
Cc1cccc(NC(=O)COC(=O)c2n[nH]c3ccccc23)c1C	25*	.	.	6	.	-5	7
CS(=O)(=O)N(Cc1ccc(Cl)cc1)c1ccc(C(=O)N/N=C/c2cc3ccccc3nc2Cl)cc1	41*	-1	-11	28	18	5	7
COc1ccccc1-c1cccc([C@@H]2C[C@H]3[C@H](CON3C)CN2C(=O)C(C)(C)C)c1	-3	.	.	.	.	.	.
O=C(NCCN1C(=O)S/C(=C\c2cccc(Cl)c2Cl)C1=O)C1=COCCO1	-6	-7	16	9	20	-10	.
Cc1cc(C)cc(NC(=O)C2CCCN2C(=O)Oc2ccccc2)c1 (configuration not stated)	-6	8	-1	13	6	6	.
OC1(C#CCN2CCCC2)CCCCC1	3	-4	3	-1	4	-6	.
COc1ccc(C(=O)NCC(=O)Nc2ccc(-c3ccccc3)cc2)cc1	38*	12	9	10	11	11	-1
CC(=O)N1CCN(c2cc(N3CCCC3)c(F)cc2[N+](=O)[O-])CC1	-5	-15	4	12	17	4	.
COc1cc(NC(=O)c2ccco2)c(C(=O)OCC(=O)c2c[nH]c3ccccc23)cc1OC	39*	7	-11	7	18	2	7
Cc1cc(OC(C)C(=O)N2C[C@H]3C[C@@H](C2)c2cccc(=O)n2C3)c2c(C)c(C)c(=O)oc2c1 (some centres not stated)	-4	15	-12	15	8	1	.
c1ccc(Cn2ncc3c(Nc4ccccc4)ncnc32)cc1	1	11	-4	18	.	19	.
